Measured values as given in the supplement of paper PMC8728848.
Only a selection was taken, and the strongest signals are over-represented in it overall.

Experiments:
Assay in all cases: glycan array binding signal (z-score within array); higher = stronger binding
Conditions in all cases: glycan notation: IUPAC condensed, linker removed
[1] = target: Fuc(a1-2)Gal(b1-3)GlcNAc(b1-2)Man(a1-3)[Fuc(a1-2)Gal(b1-3)GlcNAc(b1-2)Man(a1-6)]Man(b1-4)GlcNAc(b1-4)GlcNAc
Method in brief: (§1)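 Negative Z-scores can be read as non-binding. The Z-score is calculated within each array and then averaged across arrays of one protein sequence at different concentrations or buffers and across linkers. Arrays, 3228 in all, were curated from the Consortium for Functional Glycomics database and kept only where the protein sequence was available.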

Fuc(a1-2)Gal(b1-4)Glc = target: Fuc(a1-2)Gal(b1-4)Glc
Method in brief: as §1

[2] = target: Fuc(a1-2)Gal(b1-4)GlcNAc(b1-3)[Fuc(a1-2)Gal(b1-4)GlcNAc(b1-6)]GalNAc
Method in brief: as §1

[3] = target: Fuc(a1-2)Gal6S(b1-3)GlcNAc6S
Method in brief: as §1

[4] = target: Fuc(a1-2)[Gal(a1-3)]Gal(b1-4)[Fuc(a1-3)]GlcNAc
Method in brief: as §1

[5] = target: Fuc(a1-2)[GalNAc(a1-3)]Gal(b1-3)GlcNAc(b1-3)GalNAc
Method in brief: as §1

[6] = target: Fuc(a1-2)[GalNAc(a1-3)]Gal(b1-4)Glc
Method in brief: as §1

[7] = target: Fuc(a1-2)[GalNAc(a1-4)]Gal(b1-4)GlcNAc
Method in brief: as §1

[8] = target: Fuc(a1-3)[Gal(b1-4)]GlcNAc(b1-6)GalNAc
Method in brief: as §1

[9] = target: Gal(b1-4)GlcNAc(b1-2)Man(a1-3)[Gal(b1-4)GlcNAc(b1-2)Man(a1-6)]Man(b1-4)GlcNAc(b1-4)[Fuc(a1-6)]GlcNAc
Method in brief: as §1

[10] = target: Gal(b1-4)GlcNAc(b1-2)Man(a1-3)[GlcNAc(b1-4)][Gal(b1-4)GlcNAc(b1-2)Man(a1-6)]Man(b1-4)GlcNAc(b1-4)GlcNAc
Method in brief: as §1

[11] = target: Gal(b1-4)GlcNAc(b1-2)[Gal(b1-4)GlcNAc(b1-6)]Man(a1-6)[GlcNAc(b1-4)][Gal(b1-4)GlcNAc(b1-2)Man(a1-3)]Man(b1-4)GlcNAc(b1-4)GlcNAc
Method in brief: as §1

[12] = target: Gal(b1-4)GlcNAc(b1-3)Gal(b1-4)GlcNAc(b1-2)[Gal(b1-4)GlcNAc(b1-3)Gal(b1-4)GlcNAc(b1-6)]Man(a1-6)[Gal(b1-4)GlcNAc(b1-3)Gal(b1-4)GlcNAc(b1-2)Man(a1-3)]Man(b1-4)GlcNAc(b1-4)GlcNAc
Method in brief: as §1

[13] = target: Gal(b1-4)GlcNAc(b1-3)Gal(b1-4)GlcNAc(b1-3)Gal(b1-4)GlcNAc
Method in brief: as §1

[14] = target: Gal(b1-4)GlcNAc(b1-3)Gal(b1-4)GlcNAc(b1-3)Gal(b1-4)GlcNAc(b1-3)Gal(b1-4)GlcNAc(b1-2)Man(a1-3)[Gal(b1-4)GlcNAc(b1-3)Gal(b1-4)GlcNAc(b1-3)Gal(b1-4)GlcNAc(b1-3)Gal(b1-4)GlcNAc(b1-2)Man(a1-6)]Man(b1-4)GlcNAc(b1-4)[Fuc(a1-6)]GlcNAc
Method in brief: as §1

[15] = target: Gal(b1-4)GlcNAc(b1-3)[Gal(b1-4)GlcNAc(b1-6)]Gal(b1-4)GlcNAc
Method in brief: as §1

[16] = target: Gal(b1-4)GlcNAc(b1-3)[GlcNAc(b1-6)]Gal(b1-4)GlcNAc
Method in brief: as §1

[17] = target: GalNAc(b1-3)Gal(a1-4)Gal(b1-4)GlcNAc
Method in brief: as §1

GlcA(b1-6)Gal = target: GlcA(b1-6)Gal
Method in brief: as §1

[18] = target: GlcNAc(b1-3)Gal(b1-3)GalNAc
Method in brief: as §1

[19] = target: GlcNAc(b1-3)Gal(b1-4)GlcNAc(b1-3)Gal(b1-4)GlcNAc(b1-2)Man(a1-3)[GlcNAc(b1-3)Gal(b1-4)GlcNAc(b1-3)Gal(b1-4)GlcNAc(b1-2)Man(a1-6)]Man(b1-4)GlcNAc(b1-4)GlcNAc
Method in brief: as §1

[20] = target: GlcNAc(b1-3)Gal(b1-4)GlcNAc(b1-3)Gal(b1-4)GlcNAc(b1-3)Gal(b1-4)GlcNAc(b1-2)[GlcNAc(b1-3)Gal(b1-4)GlcNAc(b1-3)Gal(b1-4)GlcNAc(b1-3)Gal(b1-4)GlcNAc(b1-6)]Man(a1-6)[GlcNAc(b1-3)Gal(b1-4)GlcNAc(b1-3)Gal(b1-4)GlcNAc(b1-3)Gal(b1-4)GlcNAc(b1-2)Man(a1-3)]Man(b1-4)GlcNAc(b1-4)[Fuc(a1-6)]GlcNAc
Method in brief: as §1

[21] = target: GlcNAc(b1-4)GlcNAc(b1-4)GlcNAc(b1-4)GlcNAc(b1-4)GlcNAc(b1-4)GlcNAc
Method in brief: as §1

[22] = target: Man(a1-3)[Man(a1-6)]Man(a1-6)[Man(a1-3)]Man
Method in brief: as §1

[23] = target: Neu5Ac(a2-3)Gal(b1-4)GlcNAc(b1-2)Man
Method in brief: as §1

[24] = target: Neu5Ac(a2-3)Gal(b1-4)GlcNAc(b1-3)Gal(b1-3)GlcNAc
Method in brief: as §1

[25] = target: Neu5Ac(a2-3)Gal(b1-4)GlcNAc(b1-3)Gal(b1-4)GlcNAc(b1-3)Gal(b1-4)GlcNAc
Method in brief: as §1

[26] = target: Neu5Ac(a2-3)Gal(b1-4)GlcNAc(b1-3)Gal(b1-4)GlcNAc(b1-3)GalNAc
Method in brief: as §1

[27] = target: Neu5Ac(a2-3)Gal(b1-4)[Fuc(a1-3)]GlcNAc(b1-6)[Neu5Ac(a2-3)Gal(b1-3)]GalNAc
Method in brief: as §1

[28] = target: Neu5Ac(a2-6)Gal(b1-4)GlcNAc(b1-3)Gal(b1-4)GlcNAc(b1-6)[Gal(b1-3)]GalNAc
Method in brief: as §1

[29] = target: Neu5Ac(a2-6)Gal(b1-4)GlcNAc(b1-6)GalNAc
Method in brief: as §1

[30] = target: Neu5Ac(a2-8)Neu5Ac(a2-8)Neu5Ac(a2-3)Gal(b1-4)Glc
Method in brief: as §1

[31] = target: Neu5Ac(b2-6)Gal(b1-4)GlcNAc
Method in brief: as §1

[32] = target: Neu5Ac9Ac(a2-3)Gal(b1-3)GlcNAc
Method in brief: as §1

[33] = target: Neu5Gc(a2-3)Gal(b1-4)[Fuc(a1-3)]GlcNAc
Method in brief: as §1

Neu5Gc(a2-6)GalNAc = target: Neu5Gc(a2-6)GalNAc
Method in brief: as §1

B1: truncCC1G-10077 (Coprinopsis cinerea) (protein)
chain: MHHHHHHHHPLPSPGPGWVLIQNGGTGKFLCSTPSGDIGTADGPETVYDYSVQWRFIQREYTGVYHVVNRATGAYLRQIGTSMPSIGLAEENDDELKDWWMLETYDNSEIGLASIISRWTGNVLDHYGGVSVQALDNNTENSYRSWAIIPARDWLTSFSLVNGQGGLCLAAQYAREETRLSTTANVNDFHAQWVFRKPSGSSGYTIQNKYNNHYVGGTSARWELVVCCNKYFGIRNTSTQKYLAIEDGQVTFQDQDMTDRKQCWELCSGRATDTSGNDYDLIYMDDDLLEVMIPWVGDKQGDLKHYIEKRATKKPPKDKGGWQLPAAGLIKKPKFNDIRQLLQELIEQWEWDVVNEEREQIQTLVSIDEAEARRLLGRRPHPDIVAAYQRSRSSTLFRIDRQGYFNIAGDRYVNIQGQYGDDSYFHIALPVGVRFGREQIRRFLRDSLDRSTSVTITPTTCKPPSGGPDYNRDPDSDGDNSWIKWTIAVVGTSAIKHSEL
[1]
  glycan array binding signal (z-score): 3.72
Fuc(a1-2)Gal(b1-4)Glc
  glycan array binding signal (z-score): -0.216
[2]
  glycan array binding signal (z-score): 2.81
[3]
  glycan array binding signal (z-score): 0.519
[4]
  glycan array binding signal (z-score): 1.66
[5]
  glycan array binding signal (z-score): 3.65
[6]
  glycan array binding signal (z-score): -0.829
[7]
  glycan array binding signal (z-score): -0.664
[8]
  glycan array binding signal (z-score): 3.46
[9]
  glycan array binding signal (z-score): 3.13
[10]
  glycan array binding signal (z-score): 0.359
[11]
  glycan array binding signal (z-score): -0.119
[12]
  glycan array binding signal (z-score): 3.74
[13]
  glycan array binding signal (z-score): -0.532
[14]
  glycan array binding signal (z-score): 0.374
[15]
  glycan array binding signal (z-score): -0.821
[16]
  glycan array binding signal (z-score): -1.04
[17]
  glycan array binding signal (z-score): -0.242
GlcA(b1-6)Gal
  glycan array binding signal (z-score): 4.61
[18]
  glycan array binding signal (z-score): -0.15
[19]
  glycan array binding signal (z-score): 1.17
[20]
  glycan array binding signal (z-score): 0.218
[21]
  glycan array binding signal (z-score): -0.144
[22]
  glycan array binding signal (z-score): 0.384
[23]
  glycan array binding signal (z-score): 2.91
[24]
  glycan array binding signal (z-score): -0.855
[25]
  glycan array binding signal (z-score): -1.07
[26]
  glycan array binding signal (z-score): 0.244
[27]
  glycan array binding signal (z-score): 3.72
[28]
  glycan array binding signal (z-score): 0.521
[29]
  glycan array binding signal (z-score): 3.21
[30]
  glycan array binding signal (z-score): 0.249
[31]
  glycan array binding signal (z-score): -1.25
[32]
  glycan array binding signal (z-score): -1.02
[33]
  glycan array binding signal (z-score): 3.02
Neu5Gc(a2-6)GalNAc
  glycan array binding signal (z-score): -0.873
